Screens from PubChem BioAssay.
FUS yeast rescue: suppressors of FUS proteinopathy in yeast | Potency, µM (series often up to 76.6 µM), usual class: activators | S. cerevisiae FUS-expressing, growth rescue, OD600, 24 h | AID 1347120 | 390,000 compounds, 0.24% hits;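 note: potency is the fitted concentration of half-maximal effect; plate controls were DMSO vehicle for no effect and reference control for full effect; nearly all actives have a fitted effect of over 55% in size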
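FUS-expressing yeast, raffinose-pregrown, induced in 2% galactose minimal medium at OD 0.005; compounds in a dilution series, 24hr at 30C. Growth restoration read as absorbance at 600 nm. CP55940 positive control, DMSO negative.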
Giardia kill: Giardia lamblia killing | activity change, % at 7.66 µM, hits read low | AID 540267 | 340,000 compounds, 0.15% hits | Giardia lamblia trophozoite viability; in the data active = activity change below about -80%; inconclusive = between about -30% and that limit;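 note: parasites exposed to compound for two days anaerobically before the ATP read; % is set by controls: 0 for no effect and ±100 for the full control effect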
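Luminescence from cellular ATP indicates surviving trophozoites (100 cells/well) following 48 hrs anaerobic compound treatment at 37 deg C; signal develops 15-30 min at room temperature.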
TRPV1 ag: human TRPV1 agonism. Q8NER1. TRPV1-expressing cells, Fluo-8 calcium influx, agonist mode. activation, % at 8.33 µM. 320,000 compounds, 0.19% hits. AID 540275; in the data active = activation above about 80%; inconclusive = between about 30% and that limit; note: 0% is about no effect
Target sequence (Q8NER1 whole entry, looked up): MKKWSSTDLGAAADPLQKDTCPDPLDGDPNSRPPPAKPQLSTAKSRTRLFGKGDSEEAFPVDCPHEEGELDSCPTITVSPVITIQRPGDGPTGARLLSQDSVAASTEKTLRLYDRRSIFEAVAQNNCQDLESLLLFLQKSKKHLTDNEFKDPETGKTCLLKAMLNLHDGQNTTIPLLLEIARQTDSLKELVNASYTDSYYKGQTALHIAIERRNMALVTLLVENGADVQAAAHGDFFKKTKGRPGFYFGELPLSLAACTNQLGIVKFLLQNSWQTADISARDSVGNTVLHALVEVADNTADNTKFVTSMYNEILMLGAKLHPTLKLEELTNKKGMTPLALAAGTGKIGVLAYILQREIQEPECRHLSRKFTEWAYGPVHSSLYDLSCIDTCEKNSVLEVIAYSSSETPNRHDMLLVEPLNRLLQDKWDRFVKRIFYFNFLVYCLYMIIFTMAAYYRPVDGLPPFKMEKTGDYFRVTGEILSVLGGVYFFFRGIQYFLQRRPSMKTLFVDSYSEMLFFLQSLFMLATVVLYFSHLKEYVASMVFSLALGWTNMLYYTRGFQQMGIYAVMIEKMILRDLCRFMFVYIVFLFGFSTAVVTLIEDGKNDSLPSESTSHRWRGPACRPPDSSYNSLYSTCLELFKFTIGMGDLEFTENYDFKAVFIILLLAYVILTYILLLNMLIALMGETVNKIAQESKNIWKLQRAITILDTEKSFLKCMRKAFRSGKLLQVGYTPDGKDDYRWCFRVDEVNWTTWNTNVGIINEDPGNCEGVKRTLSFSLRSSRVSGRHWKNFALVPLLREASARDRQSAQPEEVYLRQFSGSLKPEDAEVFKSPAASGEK
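Fluo-8 calcium influx in TRPV1-expressing cells, kinetic read (ex 480/em 520 nm). Compound added and read 3 min for agonist activity, followed by capsaicin at EC20 final and 2 min further read for enhancement.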
TRPV1 potentiator: potentiators of human vanilloid receptor 1 (TRPV1); Q8NER1; TRPV1-expressing cells, Fluo-8 calcium influx, capsaicin EC20 potentiation; potentiation, % at 8.33 µM; 320,000 compounds, 0.02% hits; AID 540277; in the data active = potentiation above about 80%; inconclusive = between about 30% and that limit; note: 0% is about no effect
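Fluo-8 calcium influx in TRPV1-expressing cells, kinetic read (ex 480/em 520 nm). Compound added and read 3 min for agonist activity, followed by capsaicin at EC20 final and 2 min further read for enhancement.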
ELG1 DNA repair: inhibitors of ELG1-dependent DNA repair in HEK293T cells. HEK293T ELG1-luciferase reporter, luminescence, 16 h; DNA damage induced by 5-fluorouridine. Potency, µM (series often up to 46.1 µM), for the others: top-dose activity change, negative = inhibition, actives largely listed as inhibitors. 330,000 compounds, 2.3% hits; note: potency is the fitted concentration of half-maximal effect; % is set by controls: 0 for no effect and ±100 for the full control effect; nearly all actives have a fitted effect of over 55% in size
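Step one: seed 2,000 cells per well. Step two: pin-transfer compound or DMSO alongside 5-fluorouridine. Step three: incubate 16 hr, 37 °C, 5% CO2. Step four: add ONE-Glo, wait 30 min, read luminescence.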
ELG1 FLuc counter: luciferase inhibition in cell-free luciferin readout for ELG1 hits. shares compounds with ELG1 DNA repair. cell-free firefly luciferase luminescence counter-screen, ViewLux. Potency, µM (series often up to 46.1 µM), without a hit: at the highest dose activity change, negative = inhibition, actives largely listed as inhibitors. 350 compounds, 3% hits; note: potency is the fitted concentration of half-maximal effect; % is set by controls: 0 for no effect and ±100 for the full control effect
ELG1-Luc inh: human ELG1 repair inhibition, luciferase-tagged ELG1 confirmation | shares compounds with ELG1 DNA repair | HEK293T ELG1-luciferase levels, luminescence; cells co-treated with 5-fluorouridine | Potency, µM (top dose mostly 46.1 µM), for inactives: at the top dose activity change, negative = inhibition, most hits filed as inhibitors | 670 compounds, 68% hits | AID 624248; note: potency is the fitted concentration of half-maximal effect; % is set by controls: 0 for no effect and ±100 for the full control effect; nearly all actives have a fitted effect of over 55% in size
ELG1-Luc MMS: MMS-stimulated human ELG1 repair inhibition, confirmed. shares compounds with ELG1 DNA repair. HEK293T luciferase-tagged ELG1 level, MMS stimulated. Potency, µM (titrated, usually from 46.1 µM), for inactives: top-dose activity change, negative = inhibition, usual class: inhibitors. 670 compounds, 53% hits. AID 624249; note: potency is the fitted concentration of half-maximal effect; % is set by controls: 0 for no effect and ±100 for the full control effect; nearly all actives have a fitted effect of over 60% in size
ELG1 5FU viab: confirmation of ELG1 repair inhibitors: viability with 5FU. shares compounds with ELG1 DNA repair. cell viability with 5-FU, ELG1-dependent repair. Potency, µM (doses to about 46.1 µM), without a hit: top-dose activity change, negative = viability loss, actives largely listed as cytotoxic. 670 tested, under 10 active. AID 624250;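 note: ELG1-luc HEK293T cells cotreated with 5-fluorouridine at 10 µM final; potency is the fitted concentration of half-maximal effect; viability measured 16 h after compound addition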
ELG1 MMS viab: confirmation of ELG1 repair inhibitors: viability with MMS; AID 624251; shares compounds with ELG1 DNA repair; Cell viability with MMS, ELG1-dependent DNA repair; 670 compounds, 33% hits; Potency, µM (top dose mostly 46.1 µM), inactives show top-dose activity change, negative = viability loss, usual class: cytotoxic;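 note: ELG1-luc HEK293T cells co-treated with 10 µM MMS; potency is the fitted concentration of half-maximal effect; viability read 16 h after compound addition; % is set by controls: 0 for no effect and ±100 for the full control effect; nearly all actives have a fitted effect of over 60% in size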
ELG1 unstim viab: counter-screen for ELG1 repair inhibitors: unstimulated cell viability. Potency, µM (highest dose often 45.9 µM), inactives show top-dose activity change, negative = loss of viability, usual class: cytotoxic. 900 compounds, 8% hits. cell viability counter-screen, unstimulated, luminescence. shares compounds with ELG1 DNA repair;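 note: potency is the fitted concentration of half-maximal effect; compound exposure lasted 16 hours before reading; % is set by controls: 0 for no effect and ±100 for the full control effect; nearly all actives have a fitted effect of over 55% in size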
FLuc enzyme: firefly luciferase inhibition counter-screen; shares compounds with ELG1 DNA repair; purified firefly luciferase, luminescence counter-screen; Potency, µM (titrated, usually from 57.5 µM), for inactives: at the highest dose activity, negative = inhibition, actives largely listed as inhibitors; 350 compounds, 10% hits; AID 624253; note: potency is the fitted concentration of half-maximal effect; % is set by controls: 0 for no effect and ±100 for the full control effect
Numbers without * were called inactive; i = inactive; ? = inconclusive; nt = no result given; [ ] = remark or other dose. This is a sample that favours compounds with a hit; in the whole collection about 2.3% have one here. Unless noted, calls come from the whole dose curve; as a rule, active = well fitted curve in the direction sought with a large enough effect; inconclusive = small, poorly fitted or top-dose-only effect, or another doubt; inactive = no such curve, though single readings can be large; an effect the other way counts as inactive or inconclusive.

SMILES	FUS yeast rescue	Giardia kill	TRPV1 ag	TRPV1 potentiator	ELG1 DNA repair	ELG1-Luc inh	ELG1-Luc MMS	ELG1 5FU viab	ELG1 MMS viab	ELG1 unstim viab	others
COc1ccc(CCN2C(=O)CSC2=Nc2ccc(C(C)C)cc2)cc1OC	i	27	2	-5	4.1µM*	25µM*	2.5µM*	?	2µM*	16µM*
Cc1cc(C)cc(NC(=O)CCc2nc3sc4c(c3c(=O)[nH]2)CCCC4)c1	i	0	0	?	-11%	nt	nt	nt	nt	?	ELG1 FLuc counter=8%;FLuc enzyme=-4%
COc1cc(C(=O)OCCc2cc3ccccc3c(=O)o2)cc(OC)c1OC	i	-2	9	-1	?	4.4µM*	?	?	?	?
Cc1ccc2oc(NC(=O)N3CCOCC3)cc(=O)c2c1	i	13	4	-1	3.5µM*	19%	15%	-3%	-6%	-13%
CC(C(=O)c1ccc(-c2ccccc2)cc1)[n+]1ccccc1 (stereo not drawn)	i	-14	-1	7	3%	nt	nt	nt	nt	nt
COc1ccc(-c2nc(CS(=O)(=O)CC(=O)NCCc3cc(OC)ccc3OC)c(C)o2)cc1	i	-2	5	1	?	nt	nt	nt	nt	nt
O=C(Nc1nc(-c2ccccn2)cs1)c1ccc(S(=O)(=O)N2CCCCC2)cc1	nt	nt	-3	6	0.65µM*	36µM*	26µM*	11%[92.2 µM]	36µM*	?	ELG1 FLuc counter=?;FLuc enzyme=-11%[115 µM]
NC(=O)[C@H](Cc1cc2ccccc2s1)NC(=O)[C@@H]1CC2(CC(c3cccc(NC(=O)[C@@H]4CCC(=O)N4)c3)=NO2)CN1C(=O)/C=C/c1c(F)cccc1Cl (stereo partly drawn)	?	2	-2	11	-2%	nt	nt	nt	nt	nt
CC1=C(C(=O)OCc2ccc3c(c2)OCO3)C(c2ccc(Cl)cc2)NC(=O)N1 (stereo not drawn)	i	-4	nt	nt	0.23µM*	0.2µM*	0.89µM*	11%	?	?	ELG1 FLuc counter=?;FLuc enzyme=3%
CCc1ccc(C(=O)c2cn(CC(=O)Nc3cc(F)ccc3F)c3nc(C)ccc3c2=O)cc1	i	nt	nt	nt	nt	nt	nt	nt	nt	nt
COc1ccc(CCN2C(=O)C3C4C=CC(C5CC45)C3C2=O)cc1OC (stereo not drawn)	i	-12	1	-10	-2%	nt	nt	nt	nt	nt
CCNC(=O)C1(C)CCCN1C(=O)c1cnc2ccccc2n1 (stereo not drawn)	i	nt	nt	nt	nt	nt	nt	nt	nt	nt
Cc1ccc(CNS(=O)(=O)c2cc3[nH]c(=O)c(=O)[nH]c3cc2C)cc1	i	nt	nt	nt	nt	nt	nt	nt	nt	nt
Cc1ccc(NC(=O)N(CCCN2CCOCC2)Cc2cc3cc4c(cc3[nH]c2=O)OCO4)cc1	i	5	16	-1	21%	nt	nt	nt	nt	nt
FC(F)(F)c1cnc(C(c2ccccn2)c2ncn[nH]2)c(Cl)c1 (stereo not drawn)	i	-20	-1	?	26µM*	nt	nt	nt	nt	nt
